A short description of test [1]: signal quenchers or enhancers, Cy5 substrate/SSB – biochemical, NIH Clinical Collection, E. coli SSB, artefact control for HCV NS3 helicase inhibitor project (AID 743268). The following applies: Cy5-oligo bound E. coli SSB, fluorescence interference.
The test system of test [2] is Hepatitis C virus NS3 helicase. Description: blockers of NS3h binding to DNA – biochemical, fluorescence polarization, NIH Clinical Collection, primary screen (AID 743270). The note with it: NS3 helicase binding to Cy5-dT15 DNA, stronger effect = higher value, concentration not given here. On the technique in general: Fluorescence polarisation rises when a labelled molecule tumbles more slowly, as on binding a larger partner.

The target in test [3] is Single-stranded DNA-binding protein (Escherichia coli (strain K12)) (UniProt P0AGE0). Description: SSB-ssDNA binding inhibitors – biochemical, fluorescence polarization, NIH Clinical Collection, counter-screen for HCV NS3 helicase inhibitor project (AID 743271; in the data active = inhibition above about 28%). The note with it: E. coli SSB-DNA binding, stronger effect = higher value, concentration not given here.
Test [4] in a line: compounds distorting NS3 helicase fluorescence signal – biochemical, NIH Clinical Collection, artefact control for HCV NS3 helicase inhibitor project (AID 743272).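 Note: HCV NS3 helicase with a Cy5 labelled single stranded DNA probe.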 The note with it: fluorescence interference counterscreen, HCV NS3 helicase assay; stronger effect = lower value. In general terms: A counterscreen serves to expose hits that act by an unwanted route or on another target.
Test [5] can be described thus: Wnt pathway potentiators raising nuclear beta-catenin – imaging, WNT3A-conditioned medium, mouse C2C12, NPC library, primary screen (AID 1117326; in the data active = nuclear beta-catenin stimulation mostly above about 4.2%, no sharp cut-off; inactive = mostly below about 10%). The following applies: stronger effect = higher value.
Test [6] is described as follows: stimulators of insulin release from INS-1E, primary screen, cell-based, 5 mM glucose, NPC library (AID 1117329;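 active = compound raises insulin release from rat beta cells at 5 mM glucose, no numeric limit stated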). The following applies: rat INS-1E insulin secretion, at 10 µM, stronger effect = higher value.
Test [7] in a line: growth inhibition of GSK3B-pretreated HCT116 cells – cell-based, CellTiter-Glo, 0.2 to 20 µM (AID 1117336;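 active = compounds lowering colon cancer cell viability after pretreatment blocking the GSK3B kinase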). The note with it: HCT116 viability after GSK3B inhibitor, at 20 µM, stronger effect = higher value. (ATP-based viability assays read luminescence as a measure of living cells.)
Test [8] in a line: inhibition of endothelial tube formation, primary screen, imaging, VEGF stimulated, CD31 staining, tube area, NPC library (AID 1117340;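 active = compound that reduces growth-factor-driven endothelial tube area in a mixed cell culture, no cutoff stated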). The following applies: VEGF-stimulated ADSC/ECFC co-culture, at 10 µM, stronger effect = higher value.
Test [9] is described as follows: GLP1 release stimulators, primary, NCI-H716, NPC library (AID 1117341;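 active = compound raises GLP1 secretion from the human gut endocrine cells, with no numeric limit stated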). The following applies: NCI-H716 cells, at 10 µM, stronger effect = higher value.
Test [10] is described as follows: HCT116 colon cancer cell growth inhibition, primary screen, CellTiter-Glo luminescence, NPC library (AID 1117342;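 active = compounds that lower survival of HCT116 colon cancer cells in the luminescence readout, no numeric limit stated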). The following applies: at 20 µM (top of the series).
The nature of test [11]: reduced SW480 viability measured with CellTiter-Glo, NPC library, primary (AID 1117343;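 active = compounds that lower viability of the colon cancer cells in the luminescence readout, with no numeric limit stated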). The following applies: CellTiter-Glo luminescence; at 20 µM (top of the series).
Test [12] is described as follows: NPC library primary testing for decreased DLD-1 cell viability via CellTiter-Glo (AID 1117346;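 active = compounds that lower survival of DLD-1 colon cancer cells in the luminescence readout, no cutoff given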). The following applies: DLD-1 viability, CellTiter-Glo luminescence; at 20 µM (top of the series).
The target in test [13] is 6-phosphogluconate dehydrogenase, decarboxylating (Homo sapiens) (UniProt P52209). Description: inhibition of human phosphogluconate dehydrogenase – biochemical, recombinant enzyme, NADPH absorbance, primary screen (AID 1159550;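 active = at least 20% inhibition of 6-phosphogluconate dehydrogenase activity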). The note with it: recombinant 6PGD, NADPH absorbance 341 nm; at 10 µM; stronger effect = higher value.
Test [14] can be described thus: EMT-state selective cytotoxicity in co-culture – imaging, PC-3E GFP, TEM4-18 mCherry, primary screen (AID 1345086;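 active = compounds killing one labelled cell type while sparing the other, by normalised counts and ratio limits, not self-fluorescent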;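 for all read-outs here: cells exposed to compound for 72 h before imaging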;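 for red/green cell ratio (normalised): normalised mesenchymal count divided by normalised epithelial count so high means epithelial killing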). The following applies: PC-3E GFP / TEM4-18 mCherry co-culture, imaging cell counts, at 1 µM; for red/green cell ratio (normalised): actives lie on both sides, counts scaled to control wells, 1 = unselective.
Test [15] is described as follows: MELAS cybrid and Rieske KO viability enhancers – cell-based, MELAS cybrids, Rieske KO mouse fibroblasts, CellTiter-Glo, primary screen (AID 1508586;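 active = mean z-score across replicates of 1.96 or higher in either the MELAS or the Rieske mutant cell line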;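 note: z relative to plate mean and SD of compound and empty wells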). The note with it: low glucose.
Test [16] has as its target NAD(+) hydrolase SARM1 (Homo sapiens) (UniProt Q6SZW1). In words: blocking NAD cleavage by SARM1 SAM-TIR – cell lysate, NAD-Glo luminescence (AID 1508614;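 active = compound whose remaining NAD level is above about 45 nM, limit read from the data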;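 note: higher remaining NAD means stronger inhibition of SARM1 NADase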). The note with it: SAM-TIR HEK293T lysate NADase, at 1 µM, stronger effect = higher value.
Test [17] has as its target Mitogen-activated protein kinase 7 (Homo sapiens) (UniProt Q13164). In words: Gal4-ERK5 driven luciferase induction – cell-based, HTS, primary screen (AID 1508626;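 active = luciferase signal above three times the same-plate solvent-only control wells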;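 note: luciferase driven by Gal4-ERK5 fusion binding five Gal4 sites before minimal TATA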). The following applies: HeLa Gal4-ERK5 transactivation, 18 h, at 5 µM, stronger effect = higher value.
Test [18] in a line: viability loss with induced miR-34 in A549 – imaging, A549 dox-inducible miR-34, nuclei and caspase counts, primary screen (AID 1347080;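 active = compounds whose cell count with miR-34 switched on is under 0.7 times the count with it off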). The following applies: A549 miR-34 inducible, Hoechst nuclei count, 48 h.
In another test the test system is F380Y. In words: BK channel mutant inhibitors and activators – cell-based, U2OS BacMam, thallium flux, beta subunits, selectivity assay, profiling panel (AID 1259406;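 active = thallium flux through the channel raised or lowered by more than 3 SD from vehicle-only wells, actives on both sides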;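 note: initial slope of Thallos dye fluorescence rise after thallium is added; log ratio against the mean of 0.3% DMSO vehicle wells on the same plate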). The following applies: U2OS BacMam BK variants, at 30 µM.
A short description of test [19]: P. berghei load reduction in hepatocytes – cell-based, HepG2, luciferase luminescence, HepG2 viability, primary screen (AID 624349; in the data active = parasite load remaining mostly below about 12%, no sharp cut-off; inactive = mostly above about 10%;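 note: 100% = mean of DMSO negative control wells on the same plate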). The following applies: P. berghei liver stage in HepG2, luciferase luminescence, concentration not given here; parasite load remaining: stronger effect = lower value; viability: measured here: HepG2 viability without parasites.
Setting [20] is: measured here: epithelial PC-3E GFP cell survival.
[21] abbreviates: measured here: mesenchymal TEM4-18 mCherry cell survival.
Setting [22] is: MELAS cybrid survival, CellTiter-Glo 48 h, stronger effect = higher value.
[23] abbreviates: Rieske KO mouse fibroblast survival, CellTiter-Glo 72 h.
Where [24] appears, read: stronger effect = lower value, cell number ratio, induced over uninduced.
The mark [25] stands for this setting: measured here: relative caspase fold change +Dox/-Dox.
Where [26] appears, read: measured here: total cells with miR-34 induction, stronger effect = lower value.
The mark [27] stands for this setting: measured here: total cells without miR-34 induction.

Values joined by “and” are separate entries in the source; they are usually repeats but may differ in a detail not shown here. Equal entries are not always repeated. A structure can be active in one record and inactive in another. Active and inactive are the calls of the source. Unless noted, the rule behind the calls is not given here.

Chain of Mitogen-activated protein kinase 7 (Homo sapiens) (Q13164 whole entry, looked up, the tested form may be a part): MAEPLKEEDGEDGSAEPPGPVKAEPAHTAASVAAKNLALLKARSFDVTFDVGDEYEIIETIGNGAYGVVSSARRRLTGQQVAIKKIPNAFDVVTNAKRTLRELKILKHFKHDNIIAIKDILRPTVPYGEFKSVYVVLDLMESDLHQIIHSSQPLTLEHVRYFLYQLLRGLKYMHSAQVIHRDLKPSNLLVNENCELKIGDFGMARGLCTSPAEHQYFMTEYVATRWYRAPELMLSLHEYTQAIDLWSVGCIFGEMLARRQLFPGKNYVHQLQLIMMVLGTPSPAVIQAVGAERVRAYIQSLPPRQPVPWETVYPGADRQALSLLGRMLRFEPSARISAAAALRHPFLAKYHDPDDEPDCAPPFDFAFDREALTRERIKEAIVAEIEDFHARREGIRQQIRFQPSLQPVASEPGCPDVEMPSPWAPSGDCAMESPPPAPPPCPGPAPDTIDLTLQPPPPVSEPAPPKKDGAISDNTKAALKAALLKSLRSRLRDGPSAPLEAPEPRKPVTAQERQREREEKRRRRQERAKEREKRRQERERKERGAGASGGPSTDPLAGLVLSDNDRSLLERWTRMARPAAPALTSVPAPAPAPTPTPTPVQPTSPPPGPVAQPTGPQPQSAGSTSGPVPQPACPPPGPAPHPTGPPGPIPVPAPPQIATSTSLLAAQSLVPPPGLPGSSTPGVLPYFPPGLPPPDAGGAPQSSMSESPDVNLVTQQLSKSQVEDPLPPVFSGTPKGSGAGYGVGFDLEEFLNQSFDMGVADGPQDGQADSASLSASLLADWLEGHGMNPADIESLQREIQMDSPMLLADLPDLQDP
Chain of NAD(+) hydrolase SARM1 (Homo sapiens) (Q6SZW1 whole entry, looked up, the tested form may be a part): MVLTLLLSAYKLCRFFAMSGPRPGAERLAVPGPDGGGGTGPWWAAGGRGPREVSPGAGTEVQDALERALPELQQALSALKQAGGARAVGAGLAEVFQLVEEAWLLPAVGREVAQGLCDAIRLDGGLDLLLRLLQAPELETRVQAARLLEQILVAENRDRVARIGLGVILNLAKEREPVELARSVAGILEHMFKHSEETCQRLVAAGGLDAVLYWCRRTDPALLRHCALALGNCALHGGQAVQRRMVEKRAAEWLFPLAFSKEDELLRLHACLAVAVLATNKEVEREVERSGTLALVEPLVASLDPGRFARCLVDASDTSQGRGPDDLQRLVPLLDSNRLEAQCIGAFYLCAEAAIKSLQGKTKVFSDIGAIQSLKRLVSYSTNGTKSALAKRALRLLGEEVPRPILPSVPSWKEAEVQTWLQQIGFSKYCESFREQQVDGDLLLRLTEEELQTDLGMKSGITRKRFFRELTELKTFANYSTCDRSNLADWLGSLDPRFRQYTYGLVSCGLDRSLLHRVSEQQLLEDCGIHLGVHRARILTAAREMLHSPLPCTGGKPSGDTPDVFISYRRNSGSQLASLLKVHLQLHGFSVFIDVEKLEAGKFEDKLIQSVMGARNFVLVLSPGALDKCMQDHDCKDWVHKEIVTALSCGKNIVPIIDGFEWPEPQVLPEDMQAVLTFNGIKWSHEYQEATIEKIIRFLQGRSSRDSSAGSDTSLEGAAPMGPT
Chain of 6-phosphogluconate dehydrogenase, decarboxylating (Homo sapiens) (P52209 whole entry, looked up): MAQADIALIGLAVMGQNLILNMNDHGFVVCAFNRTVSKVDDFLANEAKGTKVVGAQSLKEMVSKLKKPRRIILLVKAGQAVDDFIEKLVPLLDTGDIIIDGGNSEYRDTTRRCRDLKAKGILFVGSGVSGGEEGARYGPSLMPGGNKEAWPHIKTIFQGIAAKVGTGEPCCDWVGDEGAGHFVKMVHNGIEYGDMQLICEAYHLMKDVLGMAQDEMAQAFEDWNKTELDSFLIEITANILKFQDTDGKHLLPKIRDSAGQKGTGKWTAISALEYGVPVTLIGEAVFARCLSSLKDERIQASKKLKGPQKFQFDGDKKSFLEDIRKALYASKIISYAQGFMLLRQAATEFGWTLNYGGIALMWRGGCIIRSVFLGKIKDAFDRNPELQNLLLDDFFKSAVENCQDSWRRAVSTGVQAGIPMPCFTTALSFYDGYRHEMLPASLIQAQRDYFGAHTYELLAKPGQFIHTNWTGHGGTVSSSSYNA

As to `Nc1nc2ccc(OC(F)(F)F)cc2s1`, the fluorescence ratio in test [1] is 0.95 (inactive); in test [4] it was 0.87 (inactive). In addition, the figures for the inhibition in [2], in test [3] and in [13] were -5.94% (inactive), -0.87% (inactive) and 2.66% (inactive), respectively. Further, the nuclear beta-catenin stimulation in test [5] (at 10 µM) is 0.7% (inactive); in [5] (stimulation, at 2 µM), -0.8%. The insulin secretion stimulation in test [6] was -2.4% (inactive). In addition, the viability decrease in [7] was 32.5% (inactive). The tube area decrease in [8] is 34% (inactive). For the same compound, in test [9], the GLP1 secretion stimulation was 0.6% (inactive). Moreover, in test [10], the inhibition of viability was 21.7% (inactive). The figures for the viability decrease (inhibition) in test [11] and in [12] were 88.8% (active) and 47.1% (inactive), respectively. Moreover, in test [14], the red/green cell ratio (normalised) was 1.07 (inactive). Also, the values for the normalised cell number in [14] (setting [20]) and in test [14] (setting [21]) were 1.04 and 1.11, respectively. Further, the z-score in test [15] (setting [22]) was 0.0258 (inactive) and 0.56 (inactive) and -1.11 (inactive); in test [15] (setting [23]) it was 0.111 and -0.202 and -1.33. For the same compound, the remaining NAD in test [16] is 10 nM (inactive).
For the compound `OCCN(CCO)c1nc(N2CCCCC2)c2nc(N(CCO)CCO)nc(N3CCCCC3)c2n1`, the results for the fluorescence ratio in [1] and in [4] were 0.96 (inactive) and 0.85 (inactive), respectively. Further, the inhibition – broadly, the drop in the measured response relative to a control, in per cent – was 2.27% (inactive) in [2], 5.62% (inactive) in test [3] and 11% (inactive) in test [13]. The nuclear beta-catenin stimulation in test [5] (at 10 µM) is 0.7% (inactive); in [5] (stimulation, at 2 µM), 1.8%. For the same compound, in test [6], the insulin secretion stimulation is 0.7% (inactive). The viability decrease in [7] was 20.5% (inactive). In addition, the tube area decrease in [8] was 8.6% (inactive). Moreover, in test [9], the GLP1 secretion stimulation is 8% (inactive). Further, the inhibition of viability in [10] is 61.4% (active). The viability decrease (inhibition) in [11] is 41.1% (inactive); in test [12], 4.3% (inactive). In [14], the red/green cell ratio (normalised) was 1.08 (inactive). The normalised cell number came to 1.13 in [14] (setting [20]) and 1.22 in test [14] (setting [21]). Also, the z-score was -0.622 (inactive) and 4.01 (active) and 2.55 (active) in test [15] (setting [22]); -0.0206 and -0.634 and 4.9 in test [15] (setting [23]). Further, in test [16], the remaining NAD was 10 nM (inactive). In test [17], the luciferase signal is 136 AU (inactive).
Regarding `CC(=O)S[C@@H]1CC2=CC(=O)CC[C@]2(C)[C@H]2CC[C@@]3(C)[C@@H](CC[C@@]34CCC(=O)O4)[C@H]12`, the fluorescence ratio was 0.99 (inactive) in test [1] and 0.9 (inactive) in [4]. Moreover, the inhibition in [2] is -3.18% (inactive); in test [3], -0.48% (inactive); in test [13], 14.1% (inactive). The nuclear beta-catenin stimulation is 4.4% (inactive) in test [5] (at 10 µM) and 2.4% in test [5] (stimulation, at 2 µM). The insulin secretion stimulation in [6] was -2% (inactive). Also, the viability decrease in test [7] was -2% (inactive). In addition, the tube area decrease in [8] was 17% (inactive). Besides, in test [9], the GLP1 secretion stimulation is 2.4% (inactive). The inhibition of viability in test [10] was 28.7% (inactive). In addition, the viability decrease (inhibition) in test [11] is 41.7% (inactive); in [12] it was 26.4% (inactive). Moreover, the fold change in test [18] (setting [24]) is 0.941 (inactive) and 0.878 (inactive) and 0.848 (inactive); in test [18] (setting [25]) it was 1.96 and 1.1 and 1.66. Moreover, the cell count in test [18] (setting [26]) is 8520 and 7420 and 8230; in test [18] (setting [27]) it was 9050 and 8450 and 9710. Also, the z-score in test [15] (setting [22]) is 0.887 (inactive) and 0.469 (inactive); in test [15] (setting [23]), 0.325 and -0.236. Also, in [16], the remaining NAD was 10 nM (inactive). In test [17], the luciferase signal was 56 AU (inactive). In addition, the log fold change Tl+ flux in the test on F380Y was -0.00371 (inactive).
For `CC(=O)OCC(=O)[C@@]1(O)CC[C@H]2[C@@H]3CCC4=CC(=O)C=C[C@]4(C)[C@H]3[C@@H](O)C[C@@]21C`, in test [19], the parasite load remaining is 83.8% (inactive). Also, in [19], the viability (commonly the share of living cells, or the viability signal relative to a control) is 90.8%. Moreover, the fluorescence ratio in [1] was 0.95 (inactive); in test [4] it was 0.91 (inactive). In addition, the inhibition was -5% (inactive) in test [2], -0.48% (inactive) in [3] and 20% (inactive) in [13]. In addition, the nuclear beta-catenin stimulation was 1.2% (inactive) in [5] (at 10 µM) and 0% in test [5] (stimulation, at 2 µM). For the same compound, the insulin secretion stimulation in [6] was 1% (inactive). In addition, the viability decrease in test [7] is 6.6% (inactive). The tube area decrease in [8] was 5.5% (inactive). For the same compound, in [9], the GLP1 secretion stimulation was 1.2% (inactive). Besides, in [10], the inhibition of viability was -4.6% (inactive). Moreover, the viability decrease (inhibition) in [11] was -9.3% (inactive); in test [12], -10.8% (inactive). The results for the fold change in test [18] (setting [24]) and in [18] (setting [25]) were 0.981 (inactive) and 0.792, respectively. For the same compound, the cell count in [18] (setting [26]) is 8020; in [18] (setting [27]), 8180. Further, the remaining NAD in test [16] was 10 nM (inactive). For the same compound, the luciferase signal in [17] was 60 AU (inactive). The log fold change Tl+ flux with F380Y was 0.0438 (inactive).

(Values after PubChem BioAssay.)
